Results reported in the supplement of paper PMC10338343.
± gives the standard deviation.

Tested on: EfPiwi piRISC loaded with piRNA #1 (26 nt)
Experiment: pre-steady-state target cleavage rate (min^-1); auxiliary factor: 500 nM Ephydatia muelleri Gtsf1; guide: piRNA #1 5'p-UGAGGUAGUAGGUUGUAUAGUAUCCA; MIWI and MILI are mouse PIWI proteins and EfPiwi is from a freshwater sponge; tags in brackets are library labels; higher = faster piRNA-guided slicing of the target
In short: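 The method was Cleave-'n-Seq, in which uncleaved targets from a transcribed, DNA-blocked target RNA library were sequenced after exposure to active affinity-purified piRISC carrying one synthetic guide, with or without GTSF1 partner protein. Reactions contained 0.1 nM library, 1 nM piRISC and, where present, 500 nM GTSF1 in HEPES–potassium acetate buffer at 33 °C for 0–8 or 0–960 min. Reads were normalised to depth and to weakly complementary targets, three trials were pooled, and k3 was capped at 0.0001 min^-1. The pre-steady-state cleavage rate came from a burst-and-steady-state fit.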

Sequence	pre-steady-state target cleavage rate
GGAGACCUAUGAUAUCAACCUACUACCAUCA	< 0.0001
GGAGAGGAAACUAUACAACCUACUUCCUCA	0.00302 ± 0.0017
GGAGACCAUACUAUACAACCUACAACGUCA	0.00373 ± 0.0033
GGAGAGGAUAGUUUACAACCUACUACCUCA	0.0061 ± 0.0039
GGAGUGGAUACUAUACAACCUACUACACUCA	0.00464 ± 0.0021
GGAGACCUAUGAUAUGUUGCAACUACCACA	< 0.0001
GGAGACCUAUGAUAUGUACCUACAUACCUCA	< 0.0001
GGAGACCUAACUAUACCACCUACUACCUCA	0.0066 ± 0.0031
GGAGAGGAUACUAUACAACCUAGUACGUCA	0.0044 ± 0.0019
GGAGACCUUACUCAUACAACCUACUACCUCA	0.00389 ± 0.0032
GGAGAGGAUACUAUACAACUCUACUACCUCA	0.00443 ± 0.0043
GGAGACCUAACUAUACAACCAACUACCUCA	0.00331 ± 0.0023
GGAGACCUAUGUAUACAACCUACUGACCUCA	< 0.0001
GGAGUGGAUACUAUACAACCUACUCCUCA	0.00475 ± 0.0027
GGAGACCUUACUAUACAACACUACUACCUCA	0.0118 ± 0.0053
GGAGUGGAUACUAUACAACCUACUAGGACA	0.00314 ± 0.0029
GGAGAGGAUACUAUACAACCUUGUACCUCA	0.00294 ± 0.0029
GGAGAGGAUACUAUACAACCUACUUCCACA	0.00373 ± 0.0022
GGAGAGGAUACUAUACAACCUUGAACCUCA	0.00408 ± 0.004
GGAGUGGAAACUAUACAACCAACUACCUCA	0.0049 ± 0.0032

Sequence	pre-steady-state target cleavage rate
GGAGACCUUACUAUACAACCUACUAACCUCA	0.00393 ± 0.0038
GGAGAGGAUACUAUACAACCUACUUGGAGA [g7:g25:cont:t1A]	0.00281 ± 0.0022
GGAGACCUAUCUUUACAACCUACUACCUCA	0.0058 ± 0.0037
GGAGACCUAUGAUAUGAUCCUAGUACCUCA	< 0.0001
GGAGACGAUACUAUACAACCUUACUACCUCA	0.00805 ± 0.0039
GGAGACGAUACUAUACGAACCUACUACCUCA	0.00658 ± 0.0033
GGAGAGCUUACUAUACAACCUACUACCUCA	0.0193 ± 0.0089
GGAGACCUAUGAUAUGUACCUACUAUCCUCA	< 0.0001
GGAGACCUUACUAUACAAGCCUACUACCUCA	0.00541 ± 0.0031
GGAGAGGAUACUAUACAUCCUACUAGCUCA	0.00277 ± 0.0019
GGAGAGGAUACUCAUACAACCUACUACCUCA	0.0605 ± 0.024
GGAGACCUAUGAUAUGUUCCUACUCCCUCA	< 0.0001
GGAGACCAUACUAUACUAACCUACUACCUCA	0.0042 ± 0.0031
GGAGAGGAUACUAUACAACCUAGUACCUCA	0.00393 ± 0.0016
GGAGACCUAUCUAUACCAACCUACUACCUCA	0.00573 ± 0.0036
GGAGACCAUACUAUACAACCCUACUACCUCA	0.00693 ± 0.0035
GGAGACCAUACUAUACAACCUAGUACGUCA	0.00483 ± 0.0024
GGAGAGGAUACAAUACAACCUAGUACCUCA	0.00263 ± 0.0018
GGAGACGAUACUACACAACCUACUACCUCA	0.00692 ± 0.0032
GGAGACCAUACUAUACAACACUACUACCUCA	0.00469 ± 0.0037
